# Most compounds without a hit are left out; they make up all but 10% or so of the library.
# HP1b chromo inh – blocks HP1-beta chromodomain binding to methylated histone tails; P83916; AlphaScreen HP1-beta / biotin-H3K9me3 peptide binding; Potency, µM (top dose mostly 114 µM), for inactives: top-dose activity change, negative = inhibition, usual class: inhibitors; 390,000 tested, 0.56% active; AID 540317; note: potency is the fitted concentration of half-maximal effect; nearly all actives have a fitted effect of over 70% in size
# Target sequence (P83916 whole entry, looked up): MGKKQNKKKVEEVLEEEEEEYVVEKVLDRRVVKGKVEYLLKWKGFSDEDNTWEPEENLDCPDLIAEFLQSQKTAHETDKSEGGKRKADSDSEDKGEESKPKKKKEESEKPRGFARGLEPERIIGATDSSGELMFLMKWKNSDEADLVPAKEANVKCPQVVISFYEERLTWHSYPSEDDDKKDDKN
#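 Compound inhibition of the preformed complex between 50 nM HP1-beta and 50 nM biotinylated H3K9me3 peptide was read by AlphaScreen. Buffer was PBS pH 7.4 with 0.01% Tween-20. Incubations ran 30 min at room temperature, with 10 ug/mL donor/acceptor beads.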
# Six1-Eya2 blk – Six1/Eya2 interaction inhibition. AlphaScreen GST-Six1/His-Eya2 binding, biochemical; hits give low values. activity change, % (no concentration beside the values). Q15475+O00167. AID 651725. 360,000 tested, 0.56% active; in the data active = activity change below about -65%; inconclusive = mostly about -30% to -63%; note: % is set by controls: 0 for no effect and ±100 for the full control effect
#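 AlphaScreen luminescence read after one hour at 37 °C in darkness. Pin-transferred compounds met GST-Six1 and His-Eya2 protein (5X stock 250 nM/500 nM) plus glutathione donor and Ni-chelate acceptor beads (5X, 50 ug/mL).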
# CtBP-E1A inh – CtBP/E1A binding inhibition | AID 651724 | activity change, % (no concentration beside the values) | 340,000 tested, 0.49% active | AlphaScreen GST-E1A/His-CtBP binding, 1536-well; hits give low values; in the data active = activity change below about -65%; inconclusive = mostly about -30% to -63%; note: % is set by controls: 0 for no effect and ±100 for the full control effect
#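 Homogeneous bead-based format: GST-tagged E1A captured on glutathione donor beads, His-tagged CtBP on nickel acceptor beads; compounds precede bead addition by 2 h at 37 °C.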
# G9a block – blocks human histone lysine methyltransferase G9a; 350,000 tested, 8.8% active; Q96KQ7; Potency, µM (doses to about 102 µM), inactives show at the top dose activity, negative = inhibition, actives largely listed as inhibitors; G9a H3K9 monomethylation, AlphaScreen, 2 h; note: potency is the fitted concentration of half-maximal effect; % is set by controls: 0 for no effect and ±100 for the full control effect; nearly all actives have a fitted effect of over 75% in size
# Target sequence (Q96KQ7 913-1193 limits assumed): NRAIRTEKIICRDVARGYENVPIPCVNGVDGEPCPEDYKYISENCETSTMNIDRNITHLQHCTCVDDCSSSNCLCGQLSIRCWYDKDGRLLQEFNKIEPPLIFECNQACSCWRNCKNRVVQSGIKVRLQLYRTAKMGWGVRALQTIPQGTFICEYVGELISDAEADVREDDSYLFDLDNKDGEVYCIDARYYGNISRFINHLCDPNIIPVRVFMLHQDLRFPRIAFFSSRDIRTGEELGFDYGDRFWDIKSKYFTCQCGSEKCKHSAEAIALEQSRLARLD
#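 G9a (20 nM) preincubated 15 min RT with compounds, then 500 nM biotinylated H3K9 peptide and 20 uM SAM added; 2 h RT reaction. Monomethyl-H3K9 product detected by AlphaScreen with anti-H3K9me1 antibody, streptavidin donor and anti-rabbit IgG acceptor beads.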
# BAZ2B block – BAZ2B (human) inhibition | Potency, µM (titrated, usually from 114 µM), without a hit: at the highest dose activity change, negative = inhibition, actives largely listed as inhibitors | AID 504333 | Q9UIF8 | 360,000 tested, 4.4% active | AlphaScreen BAZ2B-H3K14Ac peptide displacement; note: potency is the fitted concentration of half-maximal effect; % is set by controls: 0 for no effect and ±100 for the full control effect; nearly all actives have a fitted effect of over 60% in size
#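 AlphaScreen displacement of biotin-H3(5-23)K14Ac peptide (50 nM final) from BAZ2B (50 nM final) in PBS pH 7.4, 0.01% Tween-20; complex preformed 30 min RT, then compounds (top 110 uM) 30 min RT, beads 20 min dark.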
# JMJD2A Tudor inh – JMJD2A Tudor domain (human) inhibition | O75164 | AlphaScreen JMJD2A-Tudor / H3K4me3 peptide binding | Potency, µM (series often up to 114 µM), inactives show top-dose activity change, negative = inhibition, hits mostly inhibitors | 390,000 tested, 4.4% active; note: potency is the fitted concentration of half-maximal effect; % is set by controls: 0 for no effect and ±100 for the full control effect; nearly all actives have a fitted effect of over 50% in size
# * = called active by the depositor; ? = inconclusive; nt = no result shown; [ ] = remark or other dose. Unless noted, calls come from the whole dose curve; as a rule, active = well fitted inhibition curve with a large enough effect; inconclusive = small, poorly fitted or top-dose-only effect; inactive = no such curve, though single readings can be large or run the other way.
SMILES,HP1b chromo inh,Six1-Eya2 blk,CtBP-E1A inh,G9a block,BAZ2B block,JMJD2A Tudor inh
CCCN1C(=O)/C(=C/c2ccncc2)SC1=S,?,0,6,45µM*,25µM*,?
Cc1oc(-c2cccs2)nc1CS(=O)CC(=O)NCCCOC(C)C (centres undefined),45%,1,8,?,5%,-11%
Cc1nn(-c2ccccc2)c(Cl)c1/C=N/Nc1ccc(Cl)c(C(=O)O)c1,?,?,-6,3.5µM*,?,?
CCN(CCCNC(=O)c1[nH]c(C)c(C(C)=O)c1C)c1ccccc1,-18%,-15,-17,14µM*,50µM*,?
CCc1nnc(NC(=O)CS(=O)(=O)c2ccccc2)s1,18%,0,2,-6%,11%,3%
O=C(N=Nc1c(O)[nH]c2ccccc12)c1cccc(S(=O)(=O)Nc2ccccc2Cl)c1,-9%,-11,nt,9%[59 µM],?,28µM*
O=C(CCSCCC(=O)NCc1ccco1)NCc1ccco1,?,14,0,?,56µM*,20µM*
CSc1ccc(C=NNc2ccc(S(=O)(=O)Nc3ccccc3C(=O)O)cc2[N+](=O)[O-])cc1,20µM*,-14,2,nt,nt,20µM*
Cc1cccc(C)c1NC(=O)CN(Cc1ccccc1)Cc1ccccc1,nt,11,2,nt,nt,nt
COc1ccc(N=C2NC(=O)/C(=C/c3ccco3)S2)cc1,26%,-3,nt,45µM*,40µM*,-29%
C=C(C)Cn1c(=O)c2c(nc3n2CCN3c2cc(C)cc(C)c2)n(C)c1=O,-8%,nt,nt,-30%[59 µM],-32%,?
CCOC(=O)n1c(=O)oc2ccc(Cl)cc21,27%,-25,-26,20µM*,5%,28µM*
Cc1cc(C)cc(NC(=O)CSc2nnc(CNC(=O)c3ccco3)o2)c1,14%[57 µM],6,6,2%,-18%,-17%
O=[N+]([O-])c1cccc(N/N=C/c2cc([N+](=O)[O-])ccc2O)c1,7%,-17,-10,-5%,-24%,-8%
COc1ccc(N2CCN(c3ncnc4scc(-c5ccc(C)cc5)c34)CC2)cc1,?,?,-22,25µM*,11µM*,25µM*
COc1ccc(-c2c(C#Cc3ccc(N(C)C)cc3)c3ccccc3n2C)cc1,?,?,?,nt,nt,56µM*
CCN(CC)c1ccc(C2Nc3cccc4cccc(c34)N2)c(O)c1,?,-1,-4,32µM*,11µM*,35µM*
CC1CC(C)CN(c2nc(N(C)c3ccccc3)nc(N)c2[N+](=O)[O-])C1 (centres undefined),-25%,-5,nt,10µM*,?,40µM*
COc1ccccc1NC(=O)CSC(N)=O,72%,-2,-4,35µM*,4%,?
O=C(CC1SC(N2CCCC2)=NC1=O)Nc1ccc(C(=O)N2CCN(c3cccc(Cl)c3)CC2)cc1 (centres undefined),2%,-2,-2,?,?,-30%
O=[N+]([O-])c1cc(S(=O)(=O)O)cc([N+](=O)[O-])c1NN(c1ccccc1)c1ccccc1,7%,-8,-5,50µM*,-37%,?
COc1ccc(NC(=O)CN2C(=O)CCc3cc(S(=O)(=O)N4CCOCC4)ccc32)c(OC)c1,10%,nt,nt,6%[59 µM],?,-31%
CCC(=O)Nc1nnc(S(=O)(=O)N2CCc3ccccc32)s1,0%,-7,0,-11%,?,-11%
O=C1CC(c2nnc(Cc3cccc(Cl)c3)o2)CN1c1ccccc1 (centres undefined),-10%,nt,nt,-36%[59 µM],-6%,-18%
C=CCNCc1cccn1-c1sc2c(c1C#N)CCCC2,?,-12,-2,?,?,3.2µM*
SMILES,HP1b chromo inh,Six1-Eya2 blk,CtBP-E1A inh,G9a block,BAZ2B block,JMJD2A Tudor inh
CCOc1ccc2nc3cc(NCc4ccc(OC)cc4)ccc3c(N)c2c1,38%,-5,nt,35µM*,?,?
O=C(NCCc1ccc(Cl)cc1)c1ccc2c(c1)OCCO2,34%,6,nt,nt,9%,-5%
O=C(Nc1ccncc1)c1ccc2ccccc2c1,6%,-4,0,nt,8%,-22%
CCCc1nc2sc3c(N4CCCCC4)ncnc3c2c2c1CCCC2,43%,nt,nt,0%[59 µM],3%,13%
Cc1ccc(C(C)(c2ccc(N)cc2)c2ccc(N)cc2)cc1,?,8,-19,nt,nt,50µM*
CCCCNC(=O)c1[nH]c(=O)cnc1-c1ccccc1,nt,29,32,nt,nt,nt
O=C(Nc1nc2ccc(Cl)cc2s1)c1ccc(Br)o1,43%,13,0,-43%[59 µM],11%,?
O=C(Cc1ccccc1F)Nc1cc(Cl)ccc1N1CCCC1,43%,-8,-2,45µM*,-18%,-19%
Cc1cc(=S)[nH]c2ccccc12,17%,-5,-1,2.8µM*,-25%,-30%
C#CCOCCOCCOCCNc1nc(N2CCN(C(=O)[C@H](CCC(=O)O)n3cc([C@@H](N)[C@H](C)CC)nn3)CC2)nc(N2CCN(C(=O)[C@H](CCCCN)n3cc([C@@H](N)CC(N)=O)nn3)CC2)n1,-14%,-17,-11,nt,nt,5.6µM*
COc1ccc(N2CCN(C(c3cccs3)C(C)NC(=O)C(=O)N3CCCCC3)CC2)cc1 (centres undefined),1%,-5,-6,50µM*,-35%,-31%
N=C(N)SCc1nc2ccccn2c1Br,12%,-12,-16,-5%[59 µM],-5%,-11%
